According to PubChem BioAssay (NCATS):
Inconclusive results are not listed. Activity calls are given as the source filed them. Unless noted, calls come from the whole dose curve.

Key:
[1] = Natriuretic polypeptide receptor (hNpr1) antagonism - Pilot counterscreen GloSensor control cell line (AID 1347045); note: series mostly up to about 38 µM
Procedure, shortened: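 HEK293 cells carrying the GloSensor cGMP sensor (GIP/pGS-40F) were loaded with 2% GloSensor reagent for 2 h, exposed to compounds for 30 min, and then stimulated with 50 uM sodium nitroprusside for 20 min at room temperature.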

[2] = molecular target: Atrial natriuretic peptide receptor 1 (Homo sapiens) (UniProt P16066); test: Natriuretic polypeptide receptor (hNpr1) antagonism - Pilot screen (AID 1347049);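 note: agonist-evoked cGMP luminescence read 20 min after hNppA addition; series mostly up to about 58 µM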
Procedure, shortened: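 Readout is cGMP-driven firefly luciferase luminescence in HEK293 cells carrying hNpr1 and a PDE5-domain GloSensor, read before and 20 min after 0.1 nM hNppA stimulation. Cells had 2% substrate reagent for 2 h and test compound for 30 min.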

[3] = molecular target: Atrial natriuretic peptide receptor 2 (Homo sapiens) (UniProt P20594); test: Natriuretic polypeptide receptor (hNpr2) antagonism - Pilot subtype selectivity assay (AID 1347050)
Procedure, shortened: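 Pilot selectivity screen against hNpr2: HEK293 cGMP-sensor cells are treated with LOPAC1280 compounds, then with hNppC peptide at 1 nM final. The cGMP-driven luminescence change over 20 min at room temperature is the read-out.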

[4] = NS1 protein of Zika virus - qHTS assay to identify small molecule inhibitors in human HEK 293 cells (AID 1347053; active = well fitted curve in the direction sought with a large enough effect; an effect the other way counts as inactive or inconclusive; note: series mostly up to about 46 µM; nearly all actives have a fitted effect of over 55% in size)
Procedure, shortened: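 HEK 293 cells, seeded 20 h at 37 C, were pretreated with compound 1 h, then infected with ZIKV MR766 (MOI = 0.5) for 24 h. NS1 was read by TR-FRET with two anti-NS1 antibodies, normalized to uninfected and infected wells.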

[5] = molecular target: T1, Tyrosine-protein phosphatase non-receptor type substrate 1 (Homo sapiens) + Leukocyte surface antigen CD47 (Homo sapiens) (UniProt P78324+Q08722); test: CD47-SIRPalpha protein protein interaction - LANCE assay qHTS validation (AID 1347057; active = well fitted curve in the direction sought with a large enough effect in the signal ratio, with a control signal flat, not every such curve was filed as active; the % refers to the signal ratio; note: series mostly up to about 38 µM)
Procedure, shortened: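 First, His-tagged CD47 and Eu-labelled anti-His antibody met the compound for 30 min; next, site-specifically biotinylated SIRPalpha was added for 30 min; finally streptavidin-APC was added before reading the TR-FRET ratio.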

[6] = molecular target: T1, Tyrosine-protein phosphatase non-receptor type substrate 1 (Homo sapiens) + Leukocyte surface antigen CD47 (Homo sapiens); test: CD47-SIRPalpha protein protein interaction - HTRF assay qHTS validation (AID 1347058; active = well fitted curve in the direction sought with a large enough effect in the signal ratio, not every such curve was filed as active; the % refers to the signal ratio;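 note: recombinant soluble extracellular CD47 with His tag and biotinylated SIRPalpha domains; series mostly up to about 38 µM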)
Procedure, shortened: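 TR-FRET read (Ch1/Ch2 ratio) of soluble extracellular CD47 and Avi-biotinylated SIRPalpha domains in PBS pH 7.4 with 0.05% IGEPAL; 7-point compound titration. Sequential 30 min room-temperature steps; non-biotinylated SIRPalpha as control inhibitor.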

[7] = molecular target: T1, Tyrosine-protein phosphatase non-receptor type substrate 1 (Homo sapiens) + Leukocyte surface antigen CD47 (Homo sapiens); test: CD47-SIRPalpha protein protein interaction - Alpha assay qHTS validation (AID 1347059; active = well fitted curve in the direction sought with a large enough effect; an effect the other way counts as inactive or inconclusive;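 note: bead proximity luminescence from CD47 binding SIRPalpha after compound preincubation with SIRPalpha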)
Procedure, shortened: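 Binding is measured by AlphaScreen proximity: Ni-NTA acceptor beads capture His-CD47, streptavidin donor beads capture biotin-SIRPalpha. Each of three additions (SIRPalpha with compound, CD47, beads) incubates 30 min at room temperature protected from light.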

[8] = qHTS for Inhibitors of the Functional Ribonucleoprotein Complex (vRNP) of Lassa (LASV) Arenavirus: LASV Primary Screen - GLuc reporter signal (AID 1347082; calls by dose curve; tested in HEK293 reporter line; note: series mostly up to about 57 µM; nearly all actives have a fitted effect of over 60% in size)
[9] = qHTS for Inhibitors of the Functional Ribonucleoprotein Complex (vRNP) of Lassa (LASV) Arenavirus: Viability assay - alamar blue signal for LASV Primary Screen (AID 1347083; calls by dose curve; tested in HEK293 reporter line; note: series mostly up to about 57 µM; nearly all actives have a fitted effect of over 80% in size)
[10] = qHTS for Inhibitors of the Functional Ribonucleoprotein Complex (vRNP) of Lymphocytic Choriomeningitis Arenaviruses (LCMV): Viability assay - alamar blue signal for LCMV Primary Screen (AID 1347085; calls by dose curve; tested in HEK293 reporter line; note: series mostly up to about 57 µM; nearly all actives have a fitted effect of over 80% in size)
[11] = molecular target: Nucleoprotein (Lymphocytic choriomeningitis virus (strain Armstrong)) (UniProt P09992); test: qHTS for Inhibitors of the Functional Ribonucleoprotein Complex (vRNP) of Lymphocytic Choriomeningitis Arenaviruses (LCMV): LCMV Primary Screen - GLuc reporter signal (AID 1347086); note: series mostly up to about 57 µM; nearly all actives have a fitted effect of over 70% in size
[12] = molecular target: Parathyroid hormone/parathyroid hormone-related peptide receptor (Homo sapiens) (UniProt Q03431); test: qHTS for PTHR1 Agonists: Optimization Screen against the NCGC LOPAC library (AID 1347079; active = well fitted curve in the direction sought with a large enough effect; an effect the other way counts as inactive or inconclusive;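 note: GloSensor cAMP luminescence in HEK-293 GP2 cells expressing human PTHR1 with IBMX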)
Procedure, shortened: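 Compounds were tested across a qHTS titration. PTHR1-expressing GP2 cells report cAMP rises via GloSensor luminescence after 1 hr compound exposure at 37C with IBMX present.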

Measured: Potency

Chain of Parathyroid hormone/parathyroid hormone-related peptide receptor (Homo sapiens) (Q03431 whole entry, looked up): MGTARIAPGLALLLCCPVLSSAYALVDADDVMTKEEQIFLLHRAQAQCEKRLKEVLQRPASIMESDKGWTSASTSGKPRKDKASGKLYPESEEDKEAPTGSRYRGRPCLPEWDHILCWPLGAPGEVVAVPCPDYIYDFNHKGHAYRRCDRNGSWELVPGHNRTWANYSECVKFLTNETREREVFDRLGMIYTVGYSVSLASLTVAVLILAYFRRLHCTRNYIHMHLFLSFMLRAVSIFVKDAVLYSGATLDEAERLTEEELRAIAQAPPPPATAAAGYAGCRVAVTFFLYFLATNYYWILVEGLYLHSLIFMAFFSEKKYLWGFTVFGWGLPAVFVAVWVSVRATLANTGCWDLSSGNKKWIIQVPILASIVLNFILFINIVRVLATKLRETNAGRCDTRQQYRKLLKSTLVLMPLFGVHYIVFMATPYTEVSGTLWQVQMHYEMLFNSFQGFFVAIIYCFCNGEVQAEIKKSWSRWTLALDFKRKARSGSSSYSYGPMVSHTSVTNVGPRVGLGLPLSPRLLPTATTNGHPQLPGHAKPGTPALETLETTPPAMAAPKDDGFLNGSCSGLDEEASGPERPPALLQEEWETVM
Chain of Atrial natriuretic peptide receptor 2 (Homo sapiens) (P20594 whole entry, looked up): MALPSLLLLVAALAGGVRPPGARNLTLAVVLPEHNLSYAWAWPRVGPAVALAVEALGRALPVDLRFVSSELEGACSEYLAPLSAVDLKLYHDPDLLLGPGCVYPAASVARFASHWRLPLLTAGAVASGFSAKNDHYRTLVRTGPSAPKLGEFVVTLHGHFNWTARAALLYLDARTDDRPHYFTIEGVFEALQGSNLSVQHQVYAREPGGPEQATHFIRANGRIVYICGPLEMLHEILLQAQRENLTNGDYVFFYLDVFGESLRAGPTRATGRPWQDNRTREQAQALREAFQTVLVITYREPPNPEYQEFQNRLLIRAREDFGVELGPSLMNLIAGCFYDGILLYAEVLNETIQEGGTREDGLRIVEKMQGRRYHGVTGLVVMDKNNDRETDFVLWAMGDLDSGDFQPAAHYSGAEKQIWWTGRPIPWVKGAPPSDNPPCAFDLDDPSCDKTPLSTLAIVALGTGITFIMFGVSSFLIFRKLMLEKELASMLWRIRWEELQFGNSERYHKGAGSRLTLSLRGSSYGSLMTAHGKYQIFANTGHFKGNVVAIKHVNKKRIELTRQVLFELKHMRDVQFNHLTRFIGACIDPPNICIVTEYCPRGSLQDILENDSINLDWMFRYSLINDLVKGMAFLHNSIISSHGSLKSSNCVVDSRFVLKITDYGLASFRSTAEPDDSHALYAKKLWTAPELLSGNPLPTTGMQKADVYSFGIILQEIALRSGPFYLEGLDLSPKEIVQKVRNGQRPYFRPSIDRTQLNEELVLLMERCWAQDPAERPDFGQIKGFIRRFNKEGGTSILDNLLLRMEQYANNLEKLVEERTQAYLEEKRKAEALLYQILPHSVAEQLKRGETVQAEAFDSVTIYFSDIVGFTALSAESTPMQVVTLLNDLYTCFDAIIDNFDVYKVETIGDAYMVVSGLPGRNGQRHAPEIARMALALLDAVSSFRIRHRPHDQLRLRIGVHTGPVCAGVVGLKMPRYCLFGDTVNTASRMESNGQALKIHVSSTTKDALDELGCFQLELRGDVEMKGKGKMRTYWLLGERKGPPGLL
Chain of Atrial natriuretic peptide receptor 1 (Homo sapiens) (P16066 whole entry, looked up): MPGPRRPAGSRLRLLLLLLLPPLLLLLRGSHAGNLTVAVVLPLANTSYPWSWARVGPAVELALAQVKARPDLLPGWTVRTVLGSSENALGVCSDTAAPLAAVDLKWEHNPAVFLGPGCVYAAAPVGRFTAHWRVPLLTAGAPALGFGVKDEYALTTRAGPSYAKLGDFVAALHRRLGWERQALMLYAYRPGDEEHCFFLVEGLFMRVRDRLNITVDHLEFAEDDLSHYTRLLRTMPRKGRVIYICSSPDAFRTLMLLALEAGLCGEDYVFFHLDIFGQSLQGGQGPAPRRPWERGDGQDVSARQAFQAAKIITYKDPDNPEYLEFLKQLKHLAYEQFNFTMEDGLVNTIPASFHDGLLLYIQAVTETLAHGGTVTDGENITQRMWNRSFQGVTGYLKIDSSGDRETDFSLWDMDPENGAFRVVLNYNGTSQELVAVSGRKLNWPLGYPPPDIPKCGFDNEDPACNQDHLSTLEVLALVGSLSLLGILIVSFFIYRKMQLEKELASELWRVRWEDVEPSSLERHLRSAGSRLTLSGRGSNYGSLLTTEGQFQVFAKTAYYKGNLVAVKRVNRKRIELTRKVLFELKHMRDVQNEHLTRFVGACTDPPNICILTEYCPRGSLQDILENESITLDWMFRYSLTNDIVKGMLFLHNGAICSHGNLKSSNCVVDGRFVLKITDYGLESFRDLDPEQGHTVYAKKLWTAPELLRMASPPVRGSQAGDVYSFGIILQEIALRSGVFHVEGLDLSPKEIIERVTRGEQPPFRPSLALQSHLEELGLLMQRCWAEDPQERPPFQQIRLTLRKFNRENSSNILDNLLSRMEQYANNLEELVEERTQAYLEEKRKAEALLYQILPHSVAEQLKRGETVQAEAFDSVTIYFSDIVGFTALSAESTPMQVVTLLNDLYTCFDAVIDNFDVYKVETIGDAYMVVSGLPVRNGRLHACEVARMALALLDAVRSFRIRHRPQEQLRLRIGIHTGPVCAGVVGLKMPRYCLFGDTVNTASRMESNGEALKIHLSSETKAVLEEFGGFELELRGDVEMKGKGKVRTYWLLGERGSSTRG
T1 sequence (P78324 whole entry, looked up): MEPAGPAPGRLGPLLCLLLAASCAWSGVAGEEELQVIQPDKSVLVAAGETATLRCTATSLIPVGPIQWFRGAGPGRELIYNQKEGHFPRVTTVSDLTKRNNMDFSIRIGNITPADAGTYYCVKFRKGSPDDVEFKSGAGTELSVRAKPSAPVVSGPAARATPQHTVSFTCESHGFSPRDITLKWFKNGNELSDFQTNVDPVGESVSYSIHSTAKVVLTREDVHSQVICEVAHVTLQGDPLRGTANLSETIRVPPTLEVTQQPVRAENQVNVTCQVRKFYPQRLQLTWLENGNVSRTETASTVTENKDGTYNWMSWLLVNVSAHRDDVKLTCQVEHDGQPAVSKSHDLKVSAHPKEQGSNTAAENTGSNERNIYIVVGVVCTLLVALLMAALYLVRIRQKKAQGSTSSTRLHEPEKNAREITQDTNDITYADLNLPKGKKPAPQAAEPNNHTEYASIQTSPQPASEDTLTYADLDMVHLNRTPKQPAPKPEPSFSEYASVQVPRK
T1 sequence (Q08722 whole entry, looked up): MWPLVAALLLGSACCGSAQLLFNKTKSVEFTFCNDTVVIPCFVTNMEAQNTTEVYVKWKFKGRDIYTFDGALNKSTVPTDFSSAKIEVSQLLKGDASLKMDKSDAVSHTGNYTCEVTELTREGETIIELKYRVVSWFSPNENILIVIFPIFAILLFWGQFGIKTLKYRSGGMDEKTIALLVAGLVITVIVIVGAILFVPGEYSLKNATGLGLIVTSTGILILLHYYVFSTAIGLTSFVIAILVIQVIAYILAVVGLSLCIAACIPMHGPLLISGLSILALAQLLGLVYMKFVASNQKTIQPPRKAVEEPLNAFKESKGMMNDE
Chain of Nucleoprotein (Lymphocytic choriomeningitis virus (strain Armstrong)) (P09992 whole entry, looked up): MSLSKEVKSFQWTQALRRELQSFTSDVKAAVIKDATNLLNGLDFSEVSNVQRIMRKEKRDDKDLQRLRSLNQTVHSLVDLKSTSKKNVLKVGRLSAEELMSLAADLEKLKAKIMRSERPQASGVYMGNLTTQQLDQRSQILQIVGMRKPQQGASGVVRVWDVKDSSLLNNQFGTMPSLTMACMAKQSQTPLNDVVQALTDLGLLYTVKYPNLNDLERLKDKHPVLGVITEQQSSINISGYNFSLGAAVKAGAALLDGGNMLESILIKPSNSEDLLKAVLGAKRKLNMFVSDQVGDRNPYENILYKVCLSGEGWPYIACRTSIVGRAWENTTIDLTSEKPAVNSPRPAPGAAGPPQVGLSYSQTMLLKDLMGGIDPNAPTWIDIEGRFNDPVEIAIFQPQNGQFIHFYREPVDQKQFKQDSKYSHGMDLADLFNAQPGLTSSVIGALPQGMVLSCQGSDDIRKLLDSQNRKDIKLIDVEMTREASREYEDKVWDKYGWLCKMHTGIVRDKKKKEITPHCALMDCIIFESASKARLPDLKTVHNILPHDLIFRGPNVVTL

O=C(Cc1ccc(Cl)c(Cl)c1)N1CCCCC1CN1CCCC1 (stereo not given)
inactive: [1] | [2] | [3] | [4] | [5] | [6] | [7] | [8] | [9] | [10] | [11]

NC(N)=NOCCC(N)C(=O)O (stereo not given)
inactive: [1] | [2] | [3] | [4] | [6] | [7] | [8] | [9] | [10] | [11]

NC1CCc2cc(O)c(O)cc2C1 (stereo not given)
inactive: [1] | [2] | [3] | [4] | [6] | [7] | [8] | [9] | [10] | [11]

C[C@@H](N)Cc1cnc[nH]1
inactive: [1] | [2] | [3] | [4] | [6] | [7] | [12] | [8] | [9] | [10] | [11]

C[C@]12CCC3C(CC[C@H]4C[C@H](O)CC[C@]34C)C1CC[C@@H]2C(=O)CO (stereo not given in full)
inactive: [1] | [2] | [3] | [4] | [6] | [7] | [12] | [8] | [9] | [10] | [11]

Cc1nccc2c1[nH]c1ccccc12
inactive: [1] | [2] | [3] | [4] | [5] | [6] | [7] | [8] | [9] | [10] | [11]

COc1cc(C(O)CN)ccc1O (stereo not given)
inactive: [1] | [2] | [3] | [4] | [6] | [7] | [8] | [9] | [10] | [11]

CN1C2CCC1CC(OC(=O)c1cc(Cl)cc(Cl)c1)C2 (stereo not given)
inactive: [1] | [2] | [3] | [4] | [6] | [7] | [8] | [9] | [10] | [11]

NC(CCP(=O)(O)O)C(=O)O (stereo not given)
inactive: [1] | [2] | [3] | [4] | [6] | [7] | [8] | [9] | [10] | [11]

C[C@]12N[C@H](Cc3ccccc31)c1ccccc12
inactive: [1] | [2] | [3] | [4] | [6] | [8] | [9] | [10] | [11]

CCCN1CCO[C@@H]2c3cc(O)ccc3OC[C@H]21
inactive: [1] | [2] | [3] | [4] | [6] | [7] | [12] | [8] | [9] | [10] | [11]

C[C@@H]1O[C@H](C[N+](C)(C)C)C[C@H]1O
inactive: [1] | [2] | [3] | [4] | [6] | [7] | [8] | [9] | [10] | [11]

CC(=O)[C@H]1CCC2C3CC[C@H]4C[C@H](O)CC[C@]4(C)C3CC[C@@]21C (stereo not given in full)
inactive: [1] | [2] | [3] | [4] | [5] | [6] | [7] | [8] | [9] | [10] | [11]
